Data reported in the supplement of paper PMC10849652.
Of roughly 7,900 targets only a part is listed; those with a hit were picked by preference. About 0.6% of all pairs of compound and target were hits. A number with no mark means an inactive call.

Tests used:
Experiment in all cases: log2 fold change, soluble protein after heating vs DMSO (PISA); higher = thermal stabilisation; K562 cells, 10 uM, 30 min; active = over 0.2 and 3.5 SD of the protein, either way, in both replicates (recomputed)
[1] = compound: Cc1ccc(NC(=O)c2ccc(CN3CC[C@H](N(C)C)C3)c(C(F)(F)F)c2)cc1Nc1nccc(-c2cncnc2)n1 [bafetinib]
How it was run: (§1)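 K562 cells (2×10^6 cells/mL) were treated with 10 μM compound for 30 min, and aliquots were heated for 3 min over 48°C-58°C. Pooled aliquots were extracted in PBS with 0.5% NP-40 at 4°C, and the supernatant after 21,000xg for 90 min was measured by TMTpro 16plex LC-MS/MS with channel sums equalised. Reported thermal stability, relative to control samples and from duplicates, is a log2 fold change.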

[2] = compound: Cc1cccc(CC(=O)N2CCc3c2ccc(-c2cn(C)c4ncnc(N)c24)c3F)n1
How it was run: as §1

[3] = compound: Cc1cn(-c2cc(NC(=O)c3ccc(C)c(Nc4nccc(-c5cccnc5)n4)c3)cc(C(F)(F)F)c2)cn1 [nilotinib]
How it was run: as §1

[4] = compound: Cc1nc(Nc2n[nH]c3c2CN(C(=O)N[C@H](CN(C)C)c2ccccc2)C3(C)C)c2sccc2n1
How it was run: as §1

[5] = compound: Cc1nc(Nc2ncc(C(=O)Nc3c(C)cccc3Cl)s2)cc(N2CCN(CCO)CC2)n1 [dasatinib]
How it was run: as §1

[6] = compound: Cc1ncc(-c2ccnc(Nc3ccc(S(C)(=O)=O)cc3)n2)n1C(C)C
How it was run: as §1

[7] = compound: Cn1cc(-c2ccc3c(c2)CCN3C(=O)Cc2cccc(C(F)(F)F)c2)c2c(N)ncnc21
How it was run: as §1

[8] = compound: Cn1cc(-c2ccc3nnc(C(F)(F)c4ccc5ncccc5c4)n3n2)cn1
How it was run: as §1

[9] = compound: Cn1cncc1[C@@](N)(c1ccc(Cl)cc1)c1ccc2c(c1)c(-c1cccc(Cl)c1)cc(=O)n2C [tipifarnib]
How it was run: as §1

[10] = compound: FC(F)(F)c1ccc(/C=C/c2nc(COc3ccc(CCCCn4ccnn4)cc3)co2)cc1 [mubritinib]
How it was run: as §1

[11] = compound: NC(=O)Nc1cc(-c2cccc(F)c2)sc1C(=O)N[C@H]1CCCNC1
How it was run: as §1

[12] = compound: NC(=O)c1cnc(N[C@@H]2CCCC[C@@H]2N)nc1Nc1cccc(-n2nccn2)c1
How it was run: as §1

[13] = compound: NC1(c2ccc(-c3nc4ccn5c(=O)[nH]nc5c4cc3-c3ccccc3)cc2)CCC1
How it was run: as §1

[14] = compound: NCC(=O)Nc1ccc(-n2nc(C(F)(F)F)cc2-c2ccc3c(ccc4ccccc43)c2)cc1
How it was run: as §1

[15] = compound: Nc1ccccc1NC(=O)c1ccc(CNC(=O)OCc2cccnc2)cc1 [entinostat]
How it was run: as §1

[16] = compound: O=C(CCCCCCC(=O)Nc1ccccc1)NO [vorinostat]
How it was run: as §1

[17] = compound: O=C(CCCCCCNC(=O)c1cnc(N(c2ccccc2)c2ccccc2Cl)nc1)NO [citarinostat]
How it was run: as §1

[18] = compound: O=C(O)c1ccc2c(c1)nc(Nc1cccc(Cl)c1)c1ccncc12 [silmitasertib]
How it was run: as §1

[19] = compound: O=C1NC(=O)C(c2cnc3ccccn23)=C1c1cn2c3c(cc(F)cc13)CN(C(=O)N1CCCCC1)CC2
How it was run: as §1

[20] = compound: c1cc(OCCN2CCCCC2)cc(-c2n[nH]c3ccc(-c4nnc[nH]4)cc23)c1
How it was run: as §1

Sequence of UniProt Q5T6V5 (Q5T6V5 whole entry, looked up): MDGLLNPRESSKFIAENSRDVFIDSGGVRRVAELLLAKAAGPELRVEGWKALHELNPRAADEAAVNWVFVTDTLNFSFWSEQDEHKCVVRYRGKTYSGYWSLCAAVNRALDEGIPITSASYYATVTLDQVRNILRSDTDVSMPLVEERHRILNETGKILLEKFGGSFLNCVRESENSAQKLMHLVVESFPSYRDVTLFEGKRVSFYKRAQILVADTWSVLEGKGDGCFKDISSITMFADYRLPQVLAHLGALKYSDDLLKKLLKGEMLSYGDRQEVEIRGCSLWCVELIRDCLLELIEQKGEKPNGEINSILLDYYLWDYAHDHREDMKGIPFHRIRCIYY
Sequence of UniProt O75794 (O75794 whole entry, looked up): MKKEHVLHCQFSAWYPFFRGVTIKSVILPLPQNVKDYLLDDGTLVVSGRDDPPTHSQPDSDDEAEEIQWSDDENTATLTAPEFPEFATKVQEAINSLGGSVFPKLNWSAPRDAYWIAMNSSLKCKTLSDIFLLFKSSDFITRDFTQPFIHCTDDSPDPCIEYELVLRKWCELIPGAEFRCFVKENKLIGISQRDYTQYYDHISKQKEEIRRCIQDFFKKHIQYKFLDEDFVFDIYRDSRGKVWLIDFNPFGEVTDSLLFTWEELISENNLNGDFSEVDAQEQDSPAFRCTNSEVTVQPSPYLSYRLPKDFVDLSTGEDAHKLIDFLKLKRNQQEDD
Sequence of UniProt O43405 (O43405 whole entry, looked up): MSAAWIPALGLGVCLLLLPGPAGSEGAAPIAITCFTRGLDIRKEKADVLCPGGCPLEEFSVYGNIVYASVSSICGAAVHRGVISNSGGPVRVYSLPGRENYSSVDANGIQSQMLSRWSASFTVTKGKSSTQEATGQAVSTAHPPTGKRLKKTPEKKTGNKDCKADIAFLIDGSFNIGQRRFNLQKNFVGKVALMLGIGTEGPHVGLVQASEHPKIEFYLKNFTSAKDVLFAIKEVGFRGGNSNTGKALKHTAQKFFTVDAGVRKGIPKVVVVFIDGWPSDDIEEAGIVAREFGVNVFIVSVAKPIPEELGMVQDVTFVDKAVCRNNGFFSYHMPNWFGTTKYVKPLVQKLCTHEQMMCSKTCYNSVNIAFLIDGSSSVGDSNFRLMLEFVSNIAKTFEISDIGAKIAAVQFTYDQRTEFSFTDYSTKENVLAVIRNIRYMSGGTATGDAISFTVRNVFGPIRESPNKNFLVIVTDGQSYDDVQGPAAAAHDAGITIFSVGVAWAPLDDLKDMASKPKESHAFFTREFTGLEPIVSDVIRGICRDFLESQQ
Sequence of UniProt Q9Y6K0 (Q9Y6K0 whole entry, looked up): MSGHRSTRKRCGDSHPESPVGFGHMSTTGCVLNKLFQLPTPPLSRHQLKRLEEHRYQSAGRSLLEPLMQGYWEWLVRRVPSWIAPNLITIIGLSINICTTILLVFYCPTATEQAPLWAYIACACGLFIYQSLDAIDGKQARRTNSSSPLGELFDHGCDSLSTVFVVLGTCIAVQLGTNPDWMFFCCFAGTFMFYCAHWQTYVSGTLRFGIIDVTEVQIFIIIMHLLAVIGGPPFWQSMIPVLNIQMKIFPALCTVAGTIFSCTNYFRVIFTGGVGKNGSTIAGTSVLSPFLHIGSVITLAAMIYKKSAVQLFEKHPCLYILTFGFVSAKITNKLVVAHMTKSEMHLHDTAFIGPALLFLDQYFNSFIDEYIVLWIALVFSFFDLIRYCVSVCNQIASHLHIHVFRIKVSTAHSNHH
Sequence of UniProt Q8N163 (Q8N163 whole entry, looked up): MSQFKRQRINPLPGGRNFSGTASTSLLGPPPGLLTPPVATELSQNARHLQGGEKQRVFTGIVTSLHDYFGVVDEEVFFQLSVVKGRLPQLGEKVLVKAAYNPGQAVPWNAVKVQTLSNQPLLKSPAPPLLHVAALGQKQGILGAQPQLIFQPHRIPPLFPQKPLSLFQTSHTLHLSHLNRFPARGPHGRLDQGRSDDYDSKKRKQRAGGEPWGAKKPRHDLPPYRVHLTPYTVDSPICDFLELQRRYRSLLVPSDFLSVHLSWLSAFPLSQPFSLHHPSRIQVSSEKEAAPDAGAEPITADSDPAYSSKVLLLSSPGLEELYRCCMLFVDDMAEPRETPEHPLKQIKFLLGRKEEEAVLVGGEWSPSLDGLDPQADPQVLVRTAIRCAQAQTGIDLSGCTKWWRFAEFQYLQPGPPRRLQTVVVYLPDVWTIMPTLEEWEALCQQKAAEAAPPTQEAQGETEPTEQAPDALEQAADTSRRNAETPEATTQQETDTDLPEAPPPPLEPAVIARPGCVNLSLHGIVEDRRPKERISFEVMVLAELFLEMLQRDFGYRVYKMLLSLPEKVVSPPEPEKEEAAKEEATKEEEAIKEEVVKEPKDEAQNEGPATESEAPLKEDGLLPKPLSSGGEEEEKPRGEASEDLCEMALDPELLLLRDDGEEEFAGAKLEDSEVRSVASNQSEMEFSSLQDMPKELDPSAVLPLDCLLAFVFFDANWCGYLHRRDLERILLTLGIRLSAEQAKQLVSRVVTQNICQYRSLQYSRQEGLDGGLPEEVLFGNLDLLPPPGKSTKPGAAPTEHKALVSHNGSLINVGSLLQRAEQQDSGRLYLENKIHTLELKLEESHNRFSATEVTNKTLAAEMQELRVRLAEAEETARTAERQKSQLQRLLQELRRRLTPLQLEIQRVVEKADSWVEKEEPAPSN
Sequence of UniProt O75153 (O75153 whole entry, looked up): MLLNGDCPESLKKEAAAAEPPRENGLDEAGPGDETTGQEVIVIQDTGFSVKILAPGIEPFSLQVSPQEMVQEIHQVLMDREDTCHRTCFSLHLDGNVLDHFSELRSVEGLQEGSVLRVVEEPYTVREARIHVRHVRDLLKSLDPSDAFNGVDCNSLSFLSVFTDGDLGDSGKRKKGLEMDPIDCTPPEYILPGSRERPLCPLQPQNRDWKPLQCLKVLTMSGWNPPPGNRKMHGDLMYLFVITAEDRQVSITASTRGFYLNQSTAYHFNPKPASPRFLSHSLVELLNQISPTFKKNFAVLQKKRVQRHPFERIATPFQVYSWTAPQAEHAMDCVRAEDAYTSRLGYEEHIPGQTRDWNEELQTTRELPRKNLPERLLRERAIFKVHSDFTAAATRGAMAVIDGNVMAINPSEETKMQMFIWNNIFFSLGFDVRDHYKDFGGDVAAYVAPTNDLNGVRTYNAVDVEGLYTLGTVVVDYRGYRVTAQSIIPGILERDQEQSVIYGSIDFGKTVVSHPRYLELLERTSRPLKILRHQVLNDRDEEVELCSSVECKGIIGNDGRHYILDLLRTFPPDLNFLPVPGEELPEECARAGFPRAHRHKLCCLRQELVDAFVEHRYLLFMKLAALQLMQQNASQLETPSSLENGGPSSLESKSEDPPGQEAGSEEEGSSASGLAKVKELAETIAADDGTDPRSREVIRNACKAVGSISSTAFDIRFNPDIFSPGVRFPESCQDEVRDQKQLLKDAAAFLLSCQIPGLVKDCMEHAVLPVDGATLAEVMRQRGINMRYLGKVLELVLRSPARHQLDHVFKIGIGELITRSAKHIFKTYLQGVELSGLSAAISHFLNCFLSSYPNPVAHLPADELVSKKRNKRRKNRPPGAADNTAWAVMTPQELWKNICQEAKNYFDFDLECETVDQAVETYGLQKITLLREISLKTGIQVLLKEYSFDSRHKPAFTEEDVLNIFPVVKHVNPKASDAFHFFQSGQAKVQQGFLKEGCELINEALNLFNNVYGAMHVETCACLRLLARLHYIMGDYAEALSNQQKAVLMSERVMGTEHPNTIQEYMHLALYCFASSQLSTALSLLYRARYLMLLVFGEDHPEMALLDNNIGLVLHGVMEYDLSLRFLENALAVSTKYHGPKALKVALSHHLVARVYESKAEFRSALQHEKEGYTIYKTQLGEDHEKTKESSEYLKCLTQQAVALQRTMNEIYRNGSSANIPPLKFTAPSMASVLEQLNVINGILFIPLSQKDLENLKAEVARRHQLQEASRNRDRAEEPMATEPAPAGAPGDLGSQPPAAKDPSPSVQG
Sequence of UniProt Q92851 (Q92851 whole entry, looked up): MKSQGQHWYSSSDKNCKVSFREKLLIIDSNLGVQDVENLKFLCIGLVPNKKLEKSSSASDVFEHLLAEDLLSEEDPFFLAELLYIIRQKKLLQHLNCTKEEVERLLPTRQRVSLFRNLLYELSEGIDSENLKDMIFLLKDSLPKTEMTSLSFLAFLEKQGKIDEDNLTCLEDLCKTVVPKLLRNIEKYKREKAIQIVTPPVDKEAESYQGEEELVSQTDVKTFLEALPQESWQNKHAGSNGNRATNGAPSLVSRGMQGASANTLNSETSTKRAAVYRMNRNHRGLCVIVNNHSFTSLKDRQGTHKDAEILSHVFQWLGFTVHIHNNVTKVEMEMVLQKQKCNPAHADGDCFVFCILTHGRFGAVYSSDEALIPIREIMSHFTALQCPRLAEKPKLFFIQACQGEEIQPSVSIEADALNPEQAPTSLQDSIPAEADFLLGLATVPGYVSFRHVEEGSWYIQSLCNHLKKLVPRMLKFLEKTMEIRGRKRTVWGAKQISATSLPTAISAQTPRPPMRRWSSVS
Sequence of UniProt P19784 (P19784 whole entry, looked up): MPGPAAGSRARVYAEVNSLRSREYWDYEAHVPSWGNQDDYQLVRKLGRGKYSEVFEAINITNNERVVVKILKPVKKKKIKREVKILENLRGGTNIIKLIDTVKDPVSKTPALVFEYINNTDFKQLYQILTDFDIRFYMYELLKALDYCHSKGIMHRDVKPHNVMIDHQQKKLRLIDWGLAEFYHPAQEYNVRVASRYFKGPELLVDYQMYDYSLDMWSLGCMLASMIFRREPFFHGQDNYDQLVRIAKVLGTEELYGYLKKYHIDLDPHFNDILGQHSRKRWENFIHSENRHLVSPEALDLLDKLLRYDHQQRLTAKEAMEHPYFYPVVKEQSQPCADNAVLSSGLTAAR
Sequence of UniProt Q86X83 (Q86X83 whole entry, looked up): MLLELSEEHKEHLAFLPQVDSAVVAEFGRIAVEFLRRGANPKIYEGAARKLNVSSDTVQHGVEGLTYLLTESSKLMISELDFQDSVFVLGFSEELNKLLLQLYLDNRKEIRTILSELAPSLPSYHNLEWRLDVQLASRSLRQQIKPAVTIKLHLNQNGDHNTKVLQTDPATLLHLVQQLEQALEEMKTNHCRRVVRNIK

| Target | log2 fold change [1] | log2 fold change [2] | log2 fold change [3] | log2 fold change [4] | log2 fold change [5] | log2 fold change [6] | log2 fold change [7] | log2 fold change [8] | log2 fold change [9] | log2 fold change [10] | log2 fold change [11] | log2 fold change [12] | log2 fold change [13] | log2 fold change [14] | log2 fold change [15] | log2 fold change [16] | log2 fold change [17] | log2 fold change [18] | log2 fold change [19] | log2 fold change [20] |
| --- | --- | --- | --- | --- | --- | --- | --- | --- | --- | --- | --- | --- | --- | --- | --- | --- | --- | --- | --- | --- |
| CEPT1 (UniProt Q9Y6K0) | -0.048 | 0.032 | -0.052 | 0.156 | -0.008 | 0.044 | 0.031 | -0.014 | -0.055 | -0.012 | -0.065 | -0.101 | -0.215 | -0.156 | 0.065 | -0.078 | -0.023 | -0.014 | -0.054 | -0.085 |
| C9orf64 (UniProt Q5T6V5) | 0.031 | 0.218 | -0.045 | -0.094 | -0.197 | -0.04 | 0.079 | 0.085 | -0.163 | 0.282 | 0 | -0.155 | -0.338 | -0.02 | 0.088 | 0.167 | 0.064 | 0.037 | 0.012 | -0.106 |
| CASP10 isoform 4 (UniProt Q92851) | 0.001 | -0.394 | -0.087 | -0.103 | -0.301 | 0.037 | -0.044 | 0.063 | 0.119 | 0.084 | -0.089 | -0.058 | -0.084 | -0.055 | -0.05 | 0.258 | 0.123 | 0.076 | 0.089 | -0.13 |
| CCAR1 (UniProt Q8IX12) | 0.036 | 0.036 | -0.055 | -0.033 | -0.112 | -0.095 | 0.079 | 0.019 | -0.091 | 0.122 | 0 | -0.068 | -0.198 | -0.035 | 0.021 | 0.067 | 0.018 | -0.049 | -0.043 | -0.016 |
| COCH (UniProt O43405) | 0.076 | -0.17 | 0.2 | -0.288 | 0.179 | -0.262 | -0.069 | -0.005 | 0.07 | -0.062 | 0.024 | -0.014 | 0.035 | 0.13 | 0.123 | -0.122 | -0.084 | 0.072 | 0.055 | -0.149 |
| CPD (UniProt O75976) | -0.07 | 0.01 | -0.007 | -0.033 | 0.026 | -0.029 | -0.029 | 0.026 | 0.055 | -0.009 | 0.002 | 0.032 | -0.101 | -0.008 | 0.016 | 0.019 | 0.018 | 0.032 | -0.034 | -0.111 |
| COQ9 (UniProt O75208) | -0.124 | 0.074 | -0.06 | -0.035 | -0.147 | 0.001 | 0.052 | 0.028 | -0.068 | -0.04 | 0.02 | -0.002 | -0.151 | -0.032 | 0.045 | 0.028 | -0.013 | 0.021 | -0.103 | 0.008 |
| CLUH (UniProt O75153) | 0.007 | 0.045 | 0.191 | 0.108 | -0.093 | -0.068 | 0.067 | 0.478 (active) | -0.022 | -0.018 | -0.002 | -0.072 | 0.023 | -0.025 | 0.022 | 0.05 | -0.08 | 0.063 | 0.133 | 0.041 |
| CAMKK2 (UniProt Q96RR4) | 0.04 | -0.144 | -0.008 | 0.226 | 0 | -0.14 | -0.083 | 0.102 | -0.076 | -0.024 | -0.088 | -0.389 | -0.113 | -0.047 | 0.015 | 0.323 | -0.144 | 0.128 | -0.038 | 0.036 |
| CLINT1 isoform 3 (UniProt Q14677) | 0.024 | -0.083 | 0.042 | 0.037 | 0.264 (active) | -0.026 | -0.071 | -0.083 | 0.017 | 0.045 | 0.106 | -0.027 | 0.078 | 0.058 | -0.052 | -0.035 | -0.048 | 0.008 | 0.024 | 0.015 |
| CDC123 (UniProt O75794) | 0.015 | -0.013 | -0.084 | 0.079 | -0.032 | 0.018 | 0.029 | -0.04 | -0.031 | -0.006 | -0.029 | 0.045 | -0.077 | -0.01 | 0.026 | 0.032 | 0.045 | -0.048 | 0.011 | -0.056 |
| CSNK2A2 (UniProt P19784) | -0.042 | -0.008 | -0.009 | 0.016 | -0.056 | -0.019 | -0.009 | 0.038 | -0.033 | -0.019 | -0.069 | 0.008 | -0.052 | 0.069 | -0.015 | 0.086 | 0.011 | 0.873 (active) | -0.076 | 0.022 |
| CCAR2 isoform 2 (UniProt Q8N163) | 0.007 | 0.01 | -0.053 | -0.023 | -0.176 | -0.157 | -0.009 | 0.042 | 0.011 | 0.031 | -0.056 | -0.106 | -0.013 | -0.088 | 0.089 | 0.168 | 0.033 | -0.039 | -0.151 | 0.033 |
| CDKN2AIP (UniProt Q9NXV6) | 0.034 | 0.021 | -0.021 | 0.034 | -0.041 | 0.015 | -0.049 | -0.012 | 0.046 | -0.011 | 0.003 | 0.044 | -0.018 | -0.026 | 0.017 | 0.027 | 0.013 | 0.026 | 0.022 | -0.071 |
| CHCHD1 (UniProt Q96BP2) | -0.084 | 0.081 | -0.007 | 0.02 | -0.057 | -0.031 | -0.153 | 0.105 | 0.077 | 0.104 | 0.017 | -0.142 | -0.149 | -0.023 | 0.03 | 0.023 | 0.009 | 0.031 | -0.015 | -0.169 |
| COMMD2 (UniProt Q86X83) | 0.162 | -0.066 | -0.132 | -0.069 | -0.177 | 0.097 | -0.099 | 0.057 | 0.025 | 0.101 | -0.007 | -0.034 | -0.098 | 0.039 | -0.062 | 0.049 | 0.011 | 0.053 | 0.011 | -0.08 |
